Source: PubChem (The Scripps Research Institute Molecular Screening Center)
PLCg1 inh – PLC-gamma1 enzyme inhibitors, primary screen, biochemical, fluorescence, purified enzyme | fluorogenic substrate | inhibition, % at 12.2 µM | hit rate 0.84% among 370,000 | AID 720700, 2013; in the data active = inhibition above about 9.5%
proKLK7 act – proKLK7 zymogen activators, primary screen, biochemical, fluorescence intensity | hit rate 0.9% among 370,000 | activation, % at 7 µM | Kallikrein-7 (Homo sapiens), P49862 | purified proKLK7, EDANS-DABCYL substrate fluorescence; 100% is mature enzyme control, 0% vehicle;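 active = activation above the mean of all tested compounds plus 3 SD, computed per campaign excluding outliers beyond control limits, cut at about 13% in these data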
ADAM17 inh – ADAM17 inhibitors, primary screen, biochemical, QFRET | AID 720648, 2013 | inhibition, % at 6.95 µM | hit rate 0.83% among 370,000 | recombinant ADAM17, EDANS/DABCYL FRET peptide cleavage | Disintegrin and metalloproteinase domain-containing protein 17 (Homo sapiens), P78536;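 active = inhibition above the mean of compounds lying between control limits plus 3 SD, set per campaign, cut at about 8.5% in these data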;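 also: 0% = DMSO-only wells as the low control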
PLC-beta3 inh – human PLC-beta3 inhibitors, primary screen, biochemical, fluorescence; Purified PLC-beta3, fluorogenic substrate; inhibition, % at 12.2 µM; hit rate 0.18% among 370,000;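 also: 0% = median of compound wells on plate and 100% = full blocker control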
Target sequence (Q01970 whole entry, looked up): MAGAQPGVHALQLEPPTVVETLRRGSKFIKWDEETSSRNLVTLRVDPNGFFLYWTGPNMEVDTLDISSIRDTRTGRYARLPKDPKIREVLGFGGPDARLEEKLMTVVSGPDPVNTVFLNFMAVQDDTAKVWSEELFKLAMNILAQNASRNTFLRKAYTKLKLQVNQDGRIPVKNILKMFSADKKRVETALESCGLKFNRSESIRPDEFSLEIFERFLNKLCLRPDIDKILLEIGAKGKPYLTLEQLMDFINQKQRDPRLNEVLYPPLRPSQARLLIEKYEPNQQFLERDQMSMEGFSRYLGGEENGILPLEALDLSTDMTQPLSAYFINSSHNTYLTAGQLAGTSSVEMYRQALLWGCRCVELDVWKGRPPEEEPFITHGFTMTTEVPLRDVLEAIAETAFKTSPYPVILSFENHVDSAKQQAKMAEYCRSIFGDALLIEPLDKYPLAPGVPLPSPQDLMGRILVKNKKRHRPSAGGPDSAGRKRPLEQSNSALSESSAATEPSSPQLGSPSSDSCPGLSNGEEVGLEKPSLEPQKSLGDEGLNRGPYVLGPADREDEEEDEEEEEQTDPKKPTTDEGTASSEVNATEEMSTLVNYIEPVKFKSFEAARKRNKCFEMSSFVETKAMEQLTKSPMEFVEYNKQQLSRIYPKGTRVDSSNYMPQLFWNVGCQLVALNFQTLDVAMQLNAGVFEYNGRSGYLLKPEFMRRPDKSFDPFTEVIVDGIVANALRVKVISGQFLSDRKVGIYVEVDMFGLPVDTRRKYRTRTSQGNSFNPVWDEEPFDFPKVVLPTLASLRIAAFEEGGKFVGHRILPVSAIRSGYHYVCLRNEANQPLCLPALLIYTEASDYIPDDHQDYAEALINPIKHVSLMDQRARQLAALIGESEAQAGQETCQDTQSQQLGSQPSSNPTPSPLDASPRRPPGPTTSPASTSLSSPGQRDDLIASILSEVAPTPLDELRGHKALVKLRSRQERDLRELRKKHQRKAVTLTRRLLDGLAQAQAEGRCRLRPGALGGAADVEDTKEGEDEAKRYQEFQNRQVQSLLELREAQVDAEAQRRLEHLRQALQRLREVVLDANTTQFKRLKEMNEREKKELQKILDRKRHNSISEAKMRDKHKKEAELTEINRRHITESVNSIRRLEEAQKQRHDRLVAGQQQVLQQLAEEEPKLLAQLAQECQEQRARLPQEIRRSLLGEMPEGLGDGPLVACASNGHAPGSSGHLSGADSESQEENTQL
ADAM10 inh – human ADAM10 inhibitors, primary screen, biochemical, QFRET, HTS; Disintegrin and metalloproteinase domain-containing protein 10 (Homo sapiens), O14672; hit rate 0.62% among 370,000; recombinant ADAM10, EDANS/DABCYL FRET peptide cleavage, 3 h; inhibition, % at 7 µM;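 active = inhibition above a per-campaign cutoff equal to the mean of compounds falling between control-based bounds plus 3 SD, cut at about 20% in these data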;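 also: 0% = DMSO wells while the 100% control is not disclosed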
ADAM10 ctr – ADAM10 inhibitors, counter-screen for ADAM17 exosite inhibitor project, biochemical, FRET, human ADAM10; shares compounds with ADAM17 inh; recombinant ADAM10, EDANS/DABCYL FRET peptide cleavage, 3 h; inhibition, % at 6.95 µM; hit rate 47% among 2,900;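 active = mean inhibition over the triplicate runs exceeds the activity threshold set in the earlier primary screen, cut at about 20% in these data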;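 also: 0% = DMSO wells and 100% = marimastat wells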
ADAM17 confirm – ADAM17 inhibitors, hit retest, confirmation, biochemical, QFRET peptide cleavage. shares compounds with ADAM17 inh. recombinant ADAM17, EDANS/DABCYL QFRET peptide cleavage. inhibition, % at 6.95 µM. hit rate 65% among 2,900;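 active = mean inhibition across replicates above the hit cutoff set in the primary screen, cut at about 8.5% in these data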;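 also: 0% = DMSO wells and 100% = marimastat wells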
PLCg1 ctr – PLC-gamma1 enzyme inhibitors, counter-screen for PLC-beta3 inhibitor project, biochemical, fluorescence | inhibition, % at 12.3 µM | purified PLC-gamma1, fluorogenic substrate | hit rate 3.1% among 3,300 | AID 743258, 2014 | shares compounds with PLCg1 inh; in the data active = inhibition above about 9.5%
PLCb3 confirm – PLC-beta3 inhibitor confirmation, biochemical, fluorescence, purified enzyme; shares compounds with PLCg1 inh; fluorogenic substrate fluorescence; inhibition, % at 12.3 µM; hit rate 1% among 3,300
An asterisk follows results filed as active; / = no result given. Rows were chosen to be rich in hits. Some 2.9% of all compounds tested hit in one or more screens of this group. Rule as the data show it, unless noted: active = inhibition above about 11%; inactive = the rest.

SMILES	PLCg1 inh	proKLK7 act	ADAM17 inh	PLC-beta3 inh	ADAM10 inh	ADAM10 ctr	ADAM17 confirm	PLCg1 ctr	PLCb3 confirm
CCO[C@H]1OC(C(=O)N2CCN(Cc3ccc4c(c3)OCO4)CC2)=C[C@@H](c2cn(C(C)=O)c3ccccc23)[C@@H]1CCCO	-3	1	2	-4	15	/	/	/	/
Cc1cc(-c2ccccc2)nc(N/N=C/c2ccccc2)n1	-22	1	1	-31	0	/	/	/	/
C/C(=N\N=C(/N)SC1CC(=O)N(c2ccc(Cl)cc2)C1=O)c1cccs1 (stereo not given)	9.9*	0	11*	3	15	35*	18*	5	6
CC1C(=O)C(C)C(c2cccc(Br)c2)NC1c1cccc(Br)c1 (stereo not given)	-4	0	-8	-8	0	/	/	/	/
Nc1nonc1C(=O)NCCNCc1cc(Br)ccc1OCc1ccccc1F	9.8*	0	14*	11*	25*	2	5	0	3
CC(Oc1ccc(Cl)cc1Cl)C(=O)Nc1ccc(O)cc1 (stereo not given)	16*	0	8.8*	5	6	5	6	-8	-6
CC1CCN(C(=S)NC(=O)c2ccccc2)CC1	4	0	0	3	1	/	/	/	/
Cc1cccc(N2CCN(C(c3ccccc3)c3nnnn3C(C)(C)C)CC2)c1C (stereo not given)	-1	0	0	1	0	/	/	/	/
CC(=O)Nc1ccc(C=NNc2ccc([N+](=O)[O-])cc2S(=O)(=O)Nc2ccccc2C(=O)O)cc1	-207	-1	3	-285	-2	/	/	/	/
O=C(NCc1ccccc1)C1=C[C@H](c2ccc(C(F)(F)F)cc2)C[C@H](OCc2ccc(CO)cc2)O1	7	1	14*	14*	17	19	7	-11	-10
Cc1cccc(C)c1NC(=O)C(c1ccnc2ccccc12)N1CCN(CCN(C)C)CC1 (stereo not given)	-1	0	-3	-2	-9	/	/	/	/
CSc1ncnc2[nH]ncc12	1	0	-3	0	-14	/	/	/	/
CN(C)S(=O)(=O)c1cccc(NC(=O)c2cc3c(=O)n4ccccc4nc3s2)c1	-20	0	-12	-21	-58	/	/	/	/
COc1ccc(OC)c(NC(=O)COC(=O)c2c3c(nc4ccccc24)CCCC3)c1	6	1	11*	3	9	16	14*	/	/
COCCC(=O)N1CCC(Oc2ccc(C(=O)N3CCCC(OC)C3)cc2)CC1 (stereo not given)	4	0	-4	12*	5	/	/	-1	-7
CCOC(=O)c1oc2cc(O)cc(C)c2c(=O)c1-c1cscn1	4	1	10*	12*	13	7	4	-6	-5
CCCCN(C(=O)c1ccc(OC)c([N+](=O)[O-])c1)c1c(N)n(CCC)c(=O)[nH]c1=O	-1	0	-5	-6	1	/	/	/	/
Cc1cc(C)c(C)c(S(=O)(=O)N2CCC(C(=O)NCc3cccs3)CC2)c1C	12*	0	8.8*	2	13	4	1	-9	-5
c1ccc(Cc2cnc(N3CCN(Cc4ccc5c(c4)OCCO5)CC3)nc2)cc1	9.8*	1	11*	4	5	3	4	-5	-6
O=C(Nc1nnc([C@H]2C[C@H](O)[C@@H](CO)O2)s1)Nc1ccc(F)cc1F	-3	-1	-3	5	-7	/	/	/	/
O=[N+]([O-])c1ccc(Nc2ccccc2)nc1	0	0	2	-5	5	/	/	/	/
O=C(Nc1ccccc1)C1Cc2c(-c3ccccc3Oc3ccccc3)ccnc2O1 (stereo not given)	2	0	4	0	11	/	/	/	/
CCOC(=O)C1=C(O)/C(=C\c2cccs2)N=C1C	2	0	10.0*	-2	16	1	4	/	/
CC1(C(=O)Nc2ccc(Cl)cc2)Cc2c(-c3ccc(C(N)=O)cc3)ccnc2O1 (stereo not given)	2	0	-3	-3	4	/	/	/	/
CCCOc1ccc(C2C(=O)N(C3CCCCCC3)CC(=O)N2Cc2ccco2)cc1OC (stereo not given)	4	0	0	6	3	/	/	/	/
SMILES	PLCg1 inh	proKLK7 act	ADAM17 inh	PLC-beta3 inh	ADAM10 inh	ADAM10 ctr	ADAM17 confirm	PLCg1 ctr	PLCb3 confirm
COC(=O)[C@]12C[C@H](CC(=O)N3CCN(C(=O)C4CC4)CC3)C(=O)N(Cc3cccc4ccccc34)C1=C[C@H](COCc1ccccc1)O[C@@H]2C	14*	0	10.0*	2	8	24*	20*	-6	-3
C=CCn1c(SCC(=O)Nc2ccccc2-c2ccccc2)nnc1-c1ccc(Cl)cc1	10*	1	9.3*	-7	16	22*	15*	-7	-4
CCCCCC[C@@H](CC)CN(C(=O)Oc1ccccc1)c1ccccc1	2	0	-2	-1	-14	/	/	/	/
O=S1(=O)CCN(Cc2ccc(Cl)cc2)CC1	14*	0	9.2*	10	13	-8	1	-8	-3
CC1CC(C)CN(S(=O)(=O)c2ccc(NC(=O)CN3C(=O)NC(C)(c4ccccc4)C3=O)cc2)C1 (stereo not given)	4	0	10.0*	0	17	21*	12*	/	/
CCCC1(CCC)NC(=O)N(CC(=O)Nc2ccc(Cl)c(S(=O)(=O)N3CCOCC3)c2)C1=O	11*	0	15*	4	16	3	2	3	0
O=C(NCc1ccncc1)C1COc2ccccc2O1 (stereo not given)	1	-1	-4	-1	3	/	/	/	/
